This note sets out measurements from PubChem BioAssay (NCATS).

Results filed as inconclusive are left out. Unmarked numbers belong to inactive results. The source made the active and inactive calls. Calls come from the whole dose curve; as a rule, active = well fitted curve in the direction sought with a large enough effect; inconclusive = small, poorly fitted or top-dose-only effect, or another doubt; inactive = no such curve, though single readings can be large; an effect the other way counts as inactive or inconclusive.

For assay [1], the target named is Calcium and integrin-binding protein 1 (Homo sapiens) (UniProt Q99828). The assay can be described thus: Primary qHTS for Identification of Calcium Integrin Binding Protein 1 (CIB1) Competitor (AID 1508620).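 Note: GST tagged CIB1 binding a fluorescein labelled alphaIIb integrin peptide tracer; top concentration of the series differs between compounds.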 In outline:
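Fluorescence polarization competition: GST-tagged CIB1 (1 uM final) preincubated with compound 15 min at room temperature, then FITC-labelled alphaIIb peptide (100 nM final) added. After 15 min at room temperature, polarization read at Ex 480/Em 540.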
On the technique in general: Quantitative high-throughput screening tests each substance at several concentrations.

Assay [2] is described as follows: Primary qHTS for inhibitors of nuclear receptor binding SET domain protein 2 (NSD2) in an isogenic RCH-ACV NSD2 p.E1099K mutant (9B) (AID 1645876). Note: nearly all actives have a fitted effect of over 70% in size. Note: potency is the fitted concentration of half-maximal effect.
A short description of assay [3]: Primary qHTS for inhibitors of nuclear receptor binding SET domain protein 2 (NSD2) in an RCH-ACV wild type WT cells (2C) (AID 1645877). Note: nearly all actives have a fitted effect of over 70% in size. Note: potency is the fitted concentration of half-maximal effect.
% is set by controls: 0 for no effect and ±100 for the full control effect.

Sequence of Calcium and integrin-binding protein 1 (Homo sapiens) (Q99828 whole entry, looked up): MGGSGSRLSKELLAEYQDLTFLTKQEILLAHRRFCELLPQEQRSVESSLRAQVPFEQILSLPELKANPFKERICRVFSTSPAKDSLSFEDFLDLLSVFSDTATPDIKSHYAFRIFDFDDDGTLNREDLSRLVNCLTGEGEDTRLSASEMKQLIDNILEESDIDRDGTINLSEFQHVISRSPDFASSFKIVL

On to `C=C(CCO)C(=O)OCC1OCC(OC(=O)C(=C)CCO[C@@H]2O[C@H](CO)[C@@H](O)[C@H](O)[C@H]2O)C(O)C1O` (stereo partly specified), for which the Potency entry in assay [1], in assay [2] and in assay [3] was “inactive” in each case.
Take `COC(=O)C1=CO[C@@H](O[C@@H]2O[C@H](CO)[C@@H](O)[C@H](O)[C@H]2O)C2C1CC(O)C2C` (stereo partly specified): the Potency entry in assay [1], in assay [2] and in assay [3] was “inactive” each time.
With `O=C(O)CC/C=C\C[C@H]1CO[C@@H](c2ccccc2Cl)O[C@H]1c1ccccc1O`, the Potency entry in assay [1], in assay [2] and in assay [3] was “inactive” each time.
Consider `C[C@@H]1O[C@@H](O[C@H]2[C@H](OC(=O)[C@]34CCC(C)(C)C[C@H]3C3=CCC5[C@@]6(C)CC[C@H](O[C@@H]7O[C@H](CO[C@@H]8OC[C@H](O)[C@H](O)[C@H]8O[C@@H]8OC[C@@H](O)[C@H](O)[C@H]8O)[C@@H](O)[C@H](O)[C@H]7O)C(C)(C)C6CC[C@@]5(C)[C@]3(C)C[C@H]4O)O[C@H](CO)[C@@H](O)[C@@H]2O)[C@H](O[C@@H]2O[C@H](CO)[C@@H](O)[C@H](O)[C@H]2O)[C@H](O)[C@H]1O[C@@H]1OC[C@@H](O)[C@H](O[C@@H]2OC[C@@H](O)[C@H](O)[C@H]2O)[C@H]1O` (stereo partly specified), for which, in assay [1], the activity change, negative = inhibition is 0.603% [at 12.4 µM]. Further, the activity change, negative = viability loss in assay [2] was 4.39% [at 4.96 µM]. Besides, the activity change, negative = cell killing in assay [3] is 4.37% [at 4.96 µM].
For the compound `CC1(C)C(=O)CCC2(C)C1C(O)C=C1COC(=O)C12O` (stereo unspecified), the Potency result in assay [1], in assay [2] and in assay [3] was “inactive” in each case.
For `CC(=O)OCC1=C[C@@H]2OC(=O)C3=CO[C@@H](O[C@@H]4O[C@H](CO)[C@@H](O)[C@H](O)[C@H]4O)[C@H]1[C@@H]32`, the Potency result in assay [1], in assay [2] and in assay [3] was “inactive” throughout.
In the case of `C[C@@H](CC[C@@H]1[C@@]2(C)CCCC(C)(C)C2CC[C@@]1(C)O)CC(=O)O` (stereo partly specified), the Potency entry in assay [1], in assay [2] and in assay [3] was “inactive” each time.
Consider `COc1ccc(/C=C/C(=O)O[C@@H]2[C@@H](O[C@@H]3O[C@H](CO)[C@@H](O)[C@H](O)[C@H]3O)[C@@H](O)[C@H](O[C@H]3C4C=CO[C@@H](O[C@@H]5O[C@H](CO)[C@@H](O)[C@H](O)[C@H]5O)C4[C@@]4(CO)O[C@@H]34)O[C@H]2C)cc1` (stereo partly specified), for which the Potency result in assay [1] was “inactive”. Also, the activity change, negative = viability loss in assay [2] is -15.4% [at 9.23 µM]. In addition, the activity change, negative = cell killing in assay [3] was -20.7% [at 9.23 µM].
Turning to `C[C@]12CCC[C@](C)(C(=O)O)C1[C@@H](O)[C@@H](O)C13CC(CCC12)C(CO)(O[C@@H]1O[C@H](CO)[C@@H](O)[C@H](O)[C@H]1O)C3` (stereo partly specified), the Potency entry in assay [1], in assay [2] and in assay [3] was “inactive” in each case.
On to `OCC(O)C(c1c[nH]c2ccccc12)c1c[nH]c2ccccc12` (stereo unspecified), for which the Potency result in assay [1], in assay [2] and in assay [3] was “inactive” each time.
Turning to `O=C(O)/C=C/c1ccc2occc2c1O[C@@H]1O[C@H](CO)[C@@H](O)[C@H](O)[C@H]1O`, the Potency result in assay [1], in assay [2] and in assay [3] was “inactive” throughout.
As for `CSCC1OC(n2cnc3c(=O)[nH]cnc32)C(O)C1O` (stereo unspecified), the Potency entry in assay [1], in assay [2] and in assay [3] was “inactive” throughout.
On to H-DPPDPDRFYGMM-NH2, for which the Potency entry in assay [1], in assay [2] and in assay [3] was “inactive” throughout.
Regarding `CC1(O)CCC2C(C3C1CCC3(C)O)C2(C)C` (stereo unspecified), the Potency result in assay [1], in assay [2] and in assay [3] was “inactive” throughout.
Regarding `CC1(C)OC(=O)CC(O)C2(C)C1CC(=O)C1(C)C2C(O)CC2(C)C(c3ccoc3)OC(=O)C3OC321` (stereo unspecified), the Potency entry in assay [1], in assay [2] and in assay [3] was “inactive” each time.
For `COc1c2c(c(C)c3c1C(=O)OC3)OC1(C)CC(O)C34OC(O)(CCC3(C)C1C2)OC4(C)C` (stereo unspecified), the Potency entry in assay [1], in assay [2] and in assay [3] was “inactive” throughout.
On to `COC(=O)C1=COC(OC2OC(CO)C(O)C(O)C2O)C2C(C)C(OC(=O)/C=C/c3ccc(O)cc3)C(O)C12` (stereo unspecified), for which the Potency result in assay [1], in assay [2] and in assay [3] was “inactive” throughout.
For the compound `O=C(C[C@@H]1C(C(=O)O)=CO[C@@H](O[C@@H]2O[C@H](CO)[C@@H](O)[C@H](O)[C@H]2O)/C1=C\CO)OCCc1ccc(O)c(O)c1`, the Potency result in assay [1], in assay [2] and in assay [3] was “inactive” in each case.
As for `CC1CCC2(C(=O)O)CCC3(C)C(=CCC4C5(C)C[C@@H](O)[C@@H](O)C(C)(CO)C5CCC43C)C2C1(C)O` (stereo partly specified), the Potency entry in assay [1] was “inactive”. Moreover, the Potency was 6.32 µM (active) in assay [2] and 3.17 µM (active) in assay [3].
`C[C@H]1[C@H](C)CC[C@]2(C(=O)O)CC[C@]3(C(=O)O)C(=CCC4[C@@]5(C)CC[C@H](O[C@@H]6O[C@@H](C)[C@H](O)[C@@H](O)[C@H]6O)C(C)(C)C5CC[C@]43C)[C@H]12` (stereo partly specified): the Potency result in assay [1], in assay [2] and in assay [3] was “inactive” each time.
Take `COc1cc([C@@H](O[C@@H]2O[C@H](CO)[C@@H](O)[C@H](O)[C@H]2O)[C@@H]2CO[C@H](c3ccc(O)c(OC)c3)[C@H]2CO)ccc1O`: the Potency entry in assay [1], in assay [2] and in assay [3] was “inactive” each time.
In the case of `C=C(C)[C@@]1(O)C[C@@]2(C)C(=CC1=O)CC[C@@H](O)[C@@H]2C`, the Potency entry in assay [1], in assay [2] and in assay [3] was “inactive” in each case.
Regarding `C/C=C/C=C/C=C/C(=O)N(C)C(C(=O)NC(C)C(=O)N1CCCC1C(N)=O)C(C)C` (stereo unspecified), the Potency entry in assay [1], in assay [2] and in assay [3] was “inactive” each time.
For `CN(C)CC(c1ccc(O)cc1)C1(O)CCCCC1` (stereo unspecified), the Potency entry in assay [1], in assay [2] and in assay [3] was “inactive” throughout.
`COc1cc(O)cc(C)c1C(=O)OC1C(CO)OC(n2ccc(=O)[nH]c2=O)C1OC(C)=O` (stereo unspecified): the Potency result in assay [1], in assay [2] and in assay [3] was “inactive” in each case.
For `O=C(O)Cc1cn([C@@H]2OC[C@@H](O[C@@H]3O[C@H](CO)[C@@H](O)[C@H](O)[C@H]3O)[C@H](O)[C@H]2O[C@@H]2O[C@H](CO)[C@@H](O)[C@H](O)[C@H]2O)c2ccccc12`, the Potency result in assay [1], in assay [2] and in assay [3] was “inactive” in each case.
Regarding `CC(C)c1ccc2c(c1)C(O)CC1C(C)(C(=O)O)CCCC21C` (stereo unspecified), the Potency entry in assay [1], in assay [2] and in assay [3] was “inactive” each time.
